In article PMC11006913 one finds binding signal data, which are given here for seven sequences.

Positions count from the first letter of the chain named.

Common to all, as to test: PBM; 200 nM protein, PBS
Common to all, as to conditions: dsDNA, one strand shown

Test [1] addresses HOXC9 (Homo sapiens, UniProt P31274 178-260, K195R).
Test [2] concerns the target HOXA2 (Homo sapiens, UniProt O43364 129-215, R185T).
Test [3] deals with HOXC9 (Homo sapiens, UniProt P31274 178-260).
The target in test [4] is HOXC9 (Homo sapiens, UniProt P31274 178-260, R193K).
HOXC9 (Homo sapiens, UniProt P31274 178-260, R193K), sequence (P31274 178-260 R193K): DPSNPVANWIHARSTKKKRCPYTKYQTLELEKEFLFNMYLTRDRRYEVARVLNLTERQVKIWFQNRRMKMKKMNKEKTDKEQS
The target of test [5] is HOXA2 (Homo sapiens, UniProt O43364 129-215, R185K).
HOXA2 (Homo sapiens, UniProt O43364 129-215, R185K), sequence (O43364 129-215 R185K): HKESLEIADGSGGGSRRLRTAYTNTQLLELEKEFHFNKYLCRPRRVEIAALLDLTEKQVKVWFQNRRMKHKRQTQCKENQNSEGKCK
In test [6] the target is PROP1 (Homo sapiens, UniProt O75360 56-141).
PROP1 (Homo sapiens, UniProt O75360 56-141), sequence (O75360 56-141): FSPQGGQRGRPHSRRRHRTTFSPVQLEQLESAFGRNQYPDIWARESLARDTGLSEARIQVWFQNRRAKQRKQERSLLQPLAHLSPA
The target of test [7] is PROP1 (Homo sapiens, UniProt O75360 56-141, R99H).
PROP1 (Homo sapiens, UniProt O75360 56-141, R99H), sequence (O75360 56-141 R99H): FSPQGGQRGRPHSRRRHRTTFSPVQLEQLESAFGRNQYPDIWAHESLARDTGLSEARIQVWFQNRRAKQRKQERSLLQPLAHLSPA
The target of test [8] is HOXC9 (Homo sapiens, UniProt P31274 178-260, R222W).
HOXC9 (Homo sapiens, UniProt P31274 178-260, R222W), sequence (P31274 178-260 R222W): as the sequence (P31274 178-260 R193K) above, with K16R, R45W counted along it
Test [9] concerns the target PROP1 (Homo sapiens, UniProt O75360 56-141, F88S).
In test [10] the target is HOXA2 (Homo sapiens, UniProt O43364 129-215, Y150S).
HOXA2 (Homo sapiens, UniProt O43364 129-215, Y150S), sequence (O43364 129-215 Y150S): as the sequence (O43364 129-215 R185K) above, with Y22S, K57R counted along it
For test [11], the target named is HOXA2 (Homo sapiens, UniProt O43364 129-215).
HOXA2 (Homo sapiens, UniProt O43364 129-215), sequence (O43364 129-215): as the sequence (O43364 129-215 R185K) above, with K57R counted along it
The target in test [12] is ALX3 (Homo sapiens, UniProt O95076 139-225, N203Q).
ALX3 (Homo sapiens, UniProt O95076 139-225, N203Q), sequence (O95076 139-225 N203Q): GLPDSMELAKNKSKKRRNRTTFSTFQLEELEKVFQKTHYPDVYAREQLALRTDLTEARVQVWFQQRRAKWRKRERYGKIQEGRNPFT
Test [13] addresses ALX3 (Homo sapiens, UniProt O95076 139-225).
Test [14] deals with ALX3 (Homo sapiens, UniProt O95076 139-225, L168Q).
ALX3 (Homo sapiens, UniProt O95076 139-225, L168Q), sequence (O95076 139-225 L168Q): as the sequence (O95076 139-225 N203Q) above, with L30Q, Q65N counted along it
The target in test [15] is ALX3 (Homo sapiens, UniProt O95076 139-225, L168V).
ALX3 (Homo sapiens, UniProt O95076 139-225, L168V), sequence (O95076 139-225 L168V): as the sequence (O95076 139-225 N203Q) above, with L30V, Q65N counted along it
Test [16] concerns the target ALX3 (Homo sapiens, UniProt O95076 139-225, N203S).
For test [17], the target named is HOXD13 (Homo sapiens, UniProt P35453 263-343, T313R).
HOXD13 (Homo sapiens, UniProt P35453 263-343, T313R), sequence (P35453 263-343 T313R): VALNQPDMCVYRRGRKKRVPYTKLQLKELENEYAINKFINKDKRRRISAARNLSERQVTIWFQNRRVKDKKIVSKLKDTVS
The target in test [18] is HOXD13 (Homo sapiens, UniProt P35453 263-343).
HOXD13 (Homo sapiens, UniProt P35453 263-343), sequence (P35453 263-343): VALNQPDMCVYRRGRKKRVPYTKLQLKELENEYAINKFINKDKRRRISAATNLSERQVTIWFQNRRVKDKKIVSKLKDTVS
Test [19] has as its target VAX1 (Homo sapiens, UniProt Q5SQQ9 86-172).
Test [20] deals with VAX1 (Homo sapiens, UniProt Q5SQQ9 86-172, T142I).
VAX1 (Homo sapiens, UniProt Q5SQQ9 86-172, T142I), sequence (Q5SQQ9 86-172 T142I): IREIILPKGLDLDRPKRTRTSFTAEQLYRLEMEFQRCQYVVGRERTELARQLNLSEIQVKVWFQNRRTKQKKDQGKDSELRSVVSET
The target of test [21] is VAX1 (Homo sapiens, UniProt Q5SQQ9 86-172, K157R).
VAX1 (Homo sapiens, UniProt Q5SQQ9 86-172, K157R), sequence (Q5SQQ9 86-172 K157R): as the sequence (Q5SQQ9 86-172 T142I) above, with I57T, K72R counted along it
Test [22] addresses T1, NKX2-6 (Homo sapiens, UniProt A6NCS4 118-204).
T1 sequence: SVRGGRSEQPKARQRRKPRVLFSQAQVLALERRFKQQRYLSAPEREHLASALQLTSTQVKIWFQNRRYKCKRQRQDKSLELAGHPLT

Test [23] deals with T2, NKX2-6 (Homo sapiens, UniProt A6NCS4 118-204, F151L).
T2 sequence: T1 sequence with F34L

In test [24] the target is HOXD13 (Homo sapiens, UniProt P35453 263-343, T313A).
HOXD13 (Homo sapiens, UniProt P35453 263-343, T313A), sequence (P35453 263-343 T313A): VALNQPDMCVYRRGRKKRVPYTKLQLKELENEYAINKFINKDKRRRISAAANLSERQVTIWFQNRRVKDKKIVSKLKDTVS
The target in another test is HOXB9 (Homo sapiens, UniProt P17482 171-250, R186Q).
HOXB9, sequence (P17482 171-250 R186Q): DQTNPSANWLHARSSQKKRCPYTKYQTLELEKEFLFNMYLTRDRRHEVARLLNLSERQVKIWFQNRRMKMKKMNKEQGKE

HOXC9 (Homo sapiens, UniProt P31274 178-260, K195R), sequence (P31274 178-260 K195R): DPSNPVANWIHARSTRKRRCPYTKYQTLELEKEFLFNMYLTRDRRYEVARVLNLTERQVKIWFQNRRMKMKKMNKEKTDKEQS
ALX3 (Homo sapiens, UniProt O95076 139-225, N203S), sequence (O95076 139-225 N203S): as the sequence (O95076 139-225 N203Q) above, with Q65S counted along it
ALX3 (Homo sapiens, UniProt O95076 139-225), sequence (O95076 139-225): as the sequence (O95076 139-225 N203Q) above, with Q65N counted along it
HOXC9 (Homo sapiens, UniProt P31274 178-260), sequence (P31274 178-260): as the sequence (P31274 178-260 R193K) above, with K16R counted along it
PROP1 (Homo sapiens, UniProt O75360 56-141, F88S), sequence (O75360 56-141 F88S): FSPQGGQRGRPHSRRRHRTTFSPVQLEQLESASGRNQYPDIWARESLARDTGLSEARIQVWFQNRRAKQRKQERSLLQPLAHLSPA
HOXA2 (Homo sapiens, UniProt O43364 129-215, R185T), sequence (O43364 129-215 R185T): as the sequence (O43364 129-215 R185K) above, with K57T counted along it
VAX1 (Homo sapiens, UniProt Q5SQQ9 86-172), sequence (Q5SQQ9 86-172): as the sequence (Q5SQQ9 86-172 T142I) above, with I57T counted along it

With CGGAGCCC, the binding signal with HOXC9 [1] was 9.46 upbm affinity estimate (log intensity, higher = more binding, comparable within an allelic series); in the test with HOXA2 [2], 7.2 upbm affinity estimate (log intensity, higher = more binding, comparable within an allelic series); in the test with HOXC9 [3], 9.37 upbm affinity estimate (log intensity, higher = more binding, comparable within an allelic series); in the test with HOXC9 [4], 9.44 upbm affinity estimate (log intensity, higher = more binding, comparable within an allelic series); in the test with HOXA2 [5] it was 10.2 upbm affinity estimate (log intensity, higher = more binding, comparable within an allelic series); with PROP1 [6], 6.65 upbm affinity estimate (log intensity, higher = more binding, comparable within an allelic series). For the same sequence, the binding signal with PROP1 [7] is 6.77 upbm affinity estimate (log intensity, higher = more binding, comparable within an allelic series); with HOXC9 [8], 9.51 upbm affinity estimate (log intensity, higher = more binding, comparable within an allelic series); in the test with PROP1 [9], 6.36 upbm affinity estimate (log intensity, higher = more binding, comparable within an allelic series); in the test with HOXA2 [10], 10.1 upbm affinity estimate (log intensity, higher = more binding, comparable within an allelic series); in the test with HOXA2 [11], 7.02 upbm affinity estimate (log intensity, higher = more binding, comparable within an allelic series).
Take AGGTGGGG: the binding signal in the test with HOXC9 [1] is 9.9 upbm affinity estimate (log intensity, higher = more binding, comparable within an allelic series); in the test with HOXA2 [2], 7.38 upbm affinity estimate (log intensity, higher = more binding, comparable within an allelic series); in the test with HOXC9 [3], 9.9 upbm affinity estimate (log intensity, higher = more binding, comparable within an allelic series); with ALX3 [12] it was 7.84 upbm affinity estimate (log intensity, higher = more binding, comparable within an allelic series); in the test with HOXC9 [4], 9.81 upbm affinity estimate (log intensity, higher = more binding, comparable within an allelic series); with HOXA2 [5], 10.4 upbm affinity estimate (log intensity, higher = more binding, comparable within an allelic series). In addition, the binding signal with ALX3 [13] was 7.86 upbm affinity estimate (log intensity, higher = more binding, comparable within an allelic series); with ALX3 [14], 7.87 upbm affinity estimate (log intensity, higher = more binding, comparable within an allelic series); with HOXC9 [8] it was 9.81 upbm affinity estimate (log intensity, higher = more binding, comparable within an allelic series); with ALX3 [15], 7.85 upbm affinity estimate (log intensity, higher = more binding, comparable within an allelic series); in the test with HOXA2 [10], 10.4 upbm affinity estimate (log intensity, higher = more binding, comparable within an allelic series); with ALX3 [16], 7.82 upbm affinity estimate (log intensity, higher = more binding, comparable within an allelic series). Further, the binding signal in the test with HOXA2 [11] is 7.26 upbm affinity estimate (log intensity, higher = more binding, comparable within an allelic series).
Take ACGATAAA: the binding signal is 11.7 upbm affinity estimate (log intensity, higher = more binding, comparable within an allelic series) with HOXC9 [1]; 11.8 upbm affinity estimate (log intensity, higher = more binding, comparable within an allelic series) in the test with HOXC9 [3]; 10.1 upbm affinity estimate (log intensity, higher = more binding, comparable within an allelic series) with HOXD13 [17]; 11.8 upbm affinity estimate (log intensity, higher = more binding, comparable within an allelic series) in the test with HOXC9 [4]; 10.8 upbm affinity estimate (log intensity, higher = more binding, comparable within an allelic series) in the test with HOXD13 [18].
For the sequence CCTCCCAG, the binding signal with HOXC9 [1] was 9.59 upbm affinity estimate (log intensity, higher = more binding, comparable within an allelic series); with HOXC9 [3], 9.7 upbm affinity estimate (log intensity, higher = more binding, comparable within an allelic series); in the test with ALX3 [12], 7.74 upbm affinity estimate (log intensity, higher = more binding, comparable within an allelic series); in the test with HOXC9 [4], 9.59 upbm affinity estimate (log intensity, higher = more binding, comparable within an allelic series); with ALX3 [13], 7.69 upbm affinity estimate (log intensity, higher = more binding, comparable within an allelic series); with VAX1 [19] it was 7.07 upbm affinity estimate (log intensity, higher = more binding, comparable within an allelic series). For the same sequence, the binding signal was 7.76 upbm affinity estimate (log intensity, higher = more binding, comparable within an allelic series) in the test with ALX3 [14]; 9.67 upbm affinity estimate (log intensity, higher = more binding, comparable within an allelic series) with HOXC9 [8]; 7.74 upbm affinity estimate (log intensity, higher = more binding, comparable within an allelic series) with ALX3 [15]; 7.13 upbm affinity estimate (log intensity, higher = more binding, comparable within an allelic series) in the test with VAX1 [20]; 7.72 upbm affinity estimate (log intensity, higher = more binding, comparable within an allelic series) with ALX3 [16]; 6.95 upbm affinity estimate (log intensity, higher = more binding, comparable within an allelic series) in the test with VAX1 [21].
Turning to CCTCTCCA, the binding signal in the test with HOXC9 [1] was 9.58 upbm affinity estimate (log intensity, higher = more binding, comparable within an allelic series); with HOXC9 [3], 9.63 upbm affinity estimate (log intensity, higher = more binding, comparable within an allelic series); in the test with NKX2-6 [22] it was 11.5 upbm affinity estimate (log intensity, higher = more binding, comparable within an allelic series); with HOXC9 [4], 9.69 upbm affinity estimate (log intensity, higher = more binding, comparable within an allelic series); in the test with NKX2-6 [23], 9.51 upbm affinity estimate (log intensity, higher = more binding, comparable within an allelic series); with HOXC9 [8], 9.7 upbm affinity estimate (log intensity, higher = more binding, comparable within an allelic series).
With ATTTAATA, the binding signal in the test with HOXC9 [1] was 12.4 upbm affinity estimate (log intensity, higher = more binding, comparable within an allelic series); in the test with HOXC9 [3], 12.5 upbm affinity estimate (log intensity, higher = more binding, comparable within an allelic series); in the test with HOXD13 [17], 10.9 upbm affinity estimate (log intensity, higher = more binding, comparable within an allelic series); with HOXC9 [4], 12.4 upbm affinity estimate (log intensity, higher = more binding, comparable within an allelic series); with HOXD13 [18] it was 11.9 upbm affinity estimate (log intensity, higher = more binding, comparable within an allelic series); in the test with HOXD13 [24] it was 11.8 upbm affinity estimate (log intensity, higher = more binding, comparable within an allelic series). For the same sequence, the binding signal is 11.4 upbm affinity estimate (log intensity, higher = more binding, comparable within an allelic series) in the test with HOXB9 and 11.1 upbm affinity estimate (log intensity, higher = more binding, comparable within an allelic series) with HOXC9 [8].
With CCCCCCTC, the binding signal was 9.44 upbm affinity estimate (log intensity, higher = more binding, comparable within an allelic series) with HOXC9 [1]; 9.34 upbm affinity estimate (log intensity, higher = more binding, comparable within an allelic series) with HOXC9 [3]; 7.49 upbm affinity estimate (log intensity, higher = more binding, comparable within an allelic series) in the test with ALX3 [12]; 8.92 upbm affinity estimate (log intensity, higher = more binding, comparable within an allelic series) with HOXD13 [17]; 9.54 upbm affinity estimate (log intensity, higher = more binding, comparable within an allelic series) with HOXC9 [4]; 9.09 upbm affinity estimate (log intensity, higher = more binding, comparable within an allelic series) with HOXD13 [18]. Moreover, the binding signal with ALX3 [13] is 7.67 upbm affinity estimate (log intensity, higher = more binding, comparable within an allelic series); with PROP1 [6], 6.57 upbm affinity estimate (log intensity, higher = more binding, comparable within an allelic series); with PROP1 [7], 6.41 upbm affinity estimate (log intensity, higher = more binding, comparable within an allelic series); with ALX3 [14] it was 7.57 upbm affinity estimate (log intensity, higher = more binding, comparable within an allelic series); with HOXD13 [24], 9.19 upbm affinity estimate (log intensity, higher = more binding, comparable within an allelic series); in the test with HOXC9 [8], 9.27 upbm affinity estimate (log intensity, higher = more binding, comparable within an allelic series). Also, the binding signal in the test with ALX3 [15] is 7.44 upbm affinity estimate (log intensity, higher = more binding, comparable within an allelic series); with PROP1 [9], 5.9 upbm affinity estimate (log intensity, higher = more binding, comparable within an allelic series); with ALX3 [16], 7.51 upbm affinity estimate (log intensity, higher = more binding, comparable within an allelic series).
